# According to PubChem BioAssay (EPA / NIEHS):
# Results filed as inconclusive are left out. Activity calls are given as the source filed them. The calls were made as follows: active = hit-call score of the fitted dose curve at least 0.9, where 1 is the maximum; inconclusive = response in the unintended direction; inactive = score below 0.9.
# Test system: not listed separately
# Experiment: ATG_GAL4_TRANS: Attagene TRANS-FACTORIAL HepG2 Assay for GAL4 (Internal Marker) (AID 2282976)
# Conditions: HepG2 Attagene TRANS GAL4 internal marker reporter
# Summary of the method: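 Fluorescence from capillary electrophoresis of labelled RT-PCR products quantifies reporter mRNA induction after 24 h dosing of HepG2 cells carrying transfected GAL4-UAS reporter transcription units. Vehicle DMSO serves as baseline.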
row,SMILES,outcome
1,O=[N+]([O-])c1cc(C(F)(F)F)c(Cl)c([N+](=O)[O-])c1Nc1ncc(C(F)(F)F)cc1Cl,inactive
2,CCC(=O)Nc1ccc(Cl)c(Cl)c1,inactive
3,CCOP(=O)(NC(C)C)Oc1ccc(SC)c(C)c1 (configuration not stated),inactive

# Biological target: Estrogen-related receptor gamma (Homo sapiens) (UniProt P62508)
# Sequence (P62508 whole entry, looked up): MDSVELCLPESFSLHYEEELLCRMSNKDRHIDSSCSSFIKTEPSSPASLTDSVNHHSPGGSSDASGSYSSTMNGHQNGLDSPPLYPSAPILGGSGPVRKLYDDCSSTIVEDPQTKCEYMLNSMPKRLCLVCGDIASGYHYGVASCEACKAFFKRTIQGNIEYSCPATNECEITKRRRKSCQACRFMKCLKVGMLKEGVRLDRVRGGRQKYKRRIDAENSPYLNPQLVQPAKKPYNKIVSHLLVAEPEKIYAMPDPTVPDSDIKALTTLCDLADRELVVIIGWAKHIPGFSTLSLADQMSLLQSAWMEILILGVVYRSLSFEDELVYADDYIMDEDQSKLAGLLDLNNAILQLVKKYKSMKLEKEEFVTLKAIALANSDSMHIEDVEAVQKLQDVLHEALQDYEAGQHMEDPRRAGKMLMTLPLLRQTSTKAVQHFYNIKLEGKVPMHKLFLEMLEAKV
# Experiment: ATG_ERRg_TRANS: Attagene TRANS-FACTORIAL HepG2 Assay for human Estrogen-Related Receptor gamma (ERRg) (AID 2282977);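 also: hits increase reporter signal over DMSO so potencies reflect activators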
# Conditions: HepG2 Attagene TRANS reporter, ERRg transactivation
# Summary of the method: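 Readout: fluorescent reporter-mRNA fragments resolved by capillary electrophoresis after RT-PCR and HpaI cut. Cells: transiently transfected HepG2 carrying GAL4-UAS reporters driven by exogenous NR-Gal4 chimeras, dosed 24 h. Activity fitted upward relative to DMSO baseline.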
row,SMILES,outcome
1,CC(COc1ccc(Oc2ccccc2)cc1)Oc1ccccn1 (configuration not stated),inactive
2,CCCCN(CC)c1c([N+](=O)[O-])cc(C(F)(F)F)cc1[N+](=O)[O-],inactive
3,COc1cc(OC)nc(Sc2cccc(Cl)c2C(=O)O)n1,inactive
4,Cc1ccn2nc(S(=O)(=O)Nc3c(F)cccc3F)nc2n1,inactive
5,CCc1cccc(C)c1N(C(=O)CCl)C(C)COC (configuration not stated),inactive
6,CCOP(=S)(Oc1cnc(C(C)(C)C)nc1)OC(C)C (configuration not stated),inactive
7,Nc1c(Cl)cc([N+](=O)[O-])cc1Cl,inactive
8,CCOP(=S)(OCC)OC(Cl)C(Cl)(Cl)Cl (configuration not stated),inactive
9,N#CSCSC#N,inactive
10,C#CCC1=C(C)C(OC(=O)C2C(C=C(C)C)C2(C)C)CC1=O (configuration not stated),inactive
11,COP(=O)(OC)C(O)C(Cl)(Cl)Cl (configuration not stated),inactive
12,CC1(C(=O)Nc2ccc(O)c(Cl)c2Cl)CCCCC1,inactive
13,CNC(=O)ON=C(SC)C(=O)N(C)C,inactive
14,CCCCOC(=O)[C@@H](C)Oc1ccc(Oc2ccc(C#N)cc2F)cc1,inactive
